Only some compounds are listed: those with a hit (about 3.4% of all), similar ones and a draw of the others.
TROY signal inh – inhibitors of TROY-driven NF-kB signaling, primary screen, Q293 LMP1-TROYcd cells, NF-kB luciferase, uHTS. 360,000 tested, 0.98% active. inhibition, % at 10 µM. Q293 LMP1-TROYcd NF-kB luciferase reporter, 4 h;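 active = compounds whose plate-normalised and pattern-corrected inhibition of the luciferase reporter signal at the single screening dose is 50% or more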
TRPM1 prom inh – inhibitors of MITF-dependent TRPM1 promoter reporter, primary screen, cell-based, SK-MEL-5, single point, luciferase | inhibition, % at 12.5 µM | SK-MEL-5 TRPM1 promoter luciferase, 24 h | 330,000 tested, 0.83% active;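 active = mean inhibition across replicates of 60% or more, whatever share of single replicates reaches that level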
HIF-2a inh – HIF-2a reporter inhibitors, primary screen, luminescence, 786-0 RCC cells. 786-0 RCC cells HIF-2a reporter, luciferase luminescence, overnight. inhibition, % at 18.8 µM. 360,000 tested, 0.72% active. AID 624352, 2012;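 active = inhibition of the luminescence signal of 40% or more relative to plate controls, in a single-dose primary screen at 18.75 µM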
TWEAK-Fn14 inh – inhibitors of TWEAK-Fn14 signaling, primary screen, luciferase reporter cells, uHTS. inhibition, % at 10 µM. TWEAK-stimulated Fn14 reporter cells, luciferase luminescence, 8 h. 360,000 tested, 2% active; in the data active = inhibition above about 50%
EBV LMP1 NFkB – EBV LMP1-driven NF-kappaB luciferase reporter inhibitors, primary screen, cell-based, luminescence, single point; LMP1-induced NF-kappaB luciferase reporter cells; inhibition, % at 12.5 µM; 350,000 tested, 0.69% active; AID 504558, 2011; in the data active = inhibition above about 41%
Shn3 3UTR inh – reduction of Shn3 3'UTR firefly luciferase signal, primary screen, Schnurri-3 inhibitor project, cell-based, Clone20 osteoblasts, set 2. 360,000 tested, 0.52% active. Clone20 osteoblast Shn3 3'UTR firefly luciferase, 24 h. inhibition, % at 12.5 µM;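 active = mean inhibition of at least 75% with every replicate also reaching 75%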
A number is an active result.

Screening Cc1c(Cl)cccc1NC(=O)Nc1c(C)n(C)n(-c2ccccc2)c1=O returned TROY signal inh inactive, TRPM1 prom inh inactive, HIF-2a inh inactive, TWEAK-Fn14 inh inactive, EBV LMP1 NFkB inactive and Shn3 3UTR inh inactive.
`Nc1c2c(=O)[nH]c(O)cc2nn1-c1ccccc1` gave TROY signal inh inactive, TRPM1 prom inh inactive, HIF-2a inh inactive, TWEAK-Fn14 inh inactive, EBV LMP1 NFkB inactive and Shn3 3UTR inh inactive.
For C(=Cc1c[nH]c2ccccc12)c1ccc2ccccc2n1 the results were TROY signal inh inactive, TRPM1 prom inh inactive, HIF-2a inh inactive, TWEAK-Fn14 inh 73, EBV LMP1 NFkB inactive and Shn3 3UTR inh inactive.
For CC(=O)Oc1ccc(N(C(C)=O)S(=O)(=O)c2ccccc2)c2ccccc12 the results were TROY signal inh inactive, HIF-2a inh inactive, TWEAK-Fn14 inh inactive, EBV LMP1 NFkB inactive and Shn3 3UTR inh inactive.
For Cc1ccc(-c2cc(C(=O)O)n(-c3ccc(S(N)(=O)=O)cc3)n2)cc1 the results were TROY signal inh inactive, TRPM1 prom inh inactive, HIF-2a inh inactive, TWEAK-Fn14 inh inactive, EBV LMP1 NFkB inactive and Shn3 3UTR inh inactive.
For COc1ccc(C(=O)OCC(=O)NCC2CCCCC2)c(OC)c1 the results were TROY signal inh inactive, TRPM1 prom inh inactive, HIF-2a inh inactive, TWEAK-Fn14 inh inactive, EBV LMP1 NFkB inactive and Shn3 3UTR inh inactive.
O=c1c(Cc2ccccc2)c(O)c2cccc3c4c(n1c23)CCCC4 was read as TROY signal inh 54.4, TRPM1 prom inh inactive, HIF-2a inh inactive, TWEAK-Fn14 inh inactive, EBV LMP1 NFkB inactive and Shn3 3UTR inh inactive.
For CCN1/C(=C/c2ccc3cc(C)ccc3[n+]2CC)Sc2cc(C)ccc21 the results were TROY signal inh inactive, TRPM1 prom inh 85.1, HIF-2a inh 63.3, TWEAK-Fn14 inh inactive, EBV LMP1 NFkB inactive and Shn3 3UTR inh inconclusive.
Screening Cn1cc(C(c2ccccc2OCC(=O)O)c2cn(C)c3ccccc23)c2ccccc21 returned TROY signal inh inactive, TRPM1 prom inh inactive, HIF-2a inh inactive, TWEAK-Fn14 inh inactive, EBV LMP1 NFkB inactive and Shn3 3UTR inh inactive.
`CCS(=O)(=O)Nc1ccc(C2=NN(C(=S)Nc3ccccc3)C(c3ccco3)C2)cc1` (centres undefined) gave TROY signal inh inactive, TRPM1 prom inh inactive, HIF-2a inh inactive, TWEAK-Fn14 inh inactive, EBV LMP1 NFkB inactive and Shn3 3UTR inh inactive.
For CCCCN1/C(=C/c2ccc3ccccc3[n+]2CC)Sc2ccccc21 the results were TROY signal inh inactive, TRPM1 prom inh 69.1, HIF-2a inh inactive, TWEAK-Fn14 inh 66.3, EBV LMP1 NFkB 52.4 and Shn3 3UTR inh 89.9.
`O=C(NC1CCCCC1)N1CCN(c2nc(-c3ccccc3)cs2)CC1` gave TROY signal inh inactive, TRPM1 prom inh inactive, HIF-2a inh inactive, TWEAK-Fn14 inh inactive, EBV LMP1 NFkB inactive and Shn3 3UTR inh inactive.
CCCc1cc(C(=O)OCC(=O)NCCc2ccccc2)sc1C was read as TROY signal inh inactive, HIF-2a inh inactive, TWEAK-Fn14 inh inactive, EBV LMP1 NFkB inactive and Shn3 3UTR inh inactive.
For Cc1ccc(Nc2cc(C)nn2-c2nc(C)cc(=O)[nH]2)cc1 the results were TROY signal inh 84, TRPM1 prom inh 98, HIF-2a inh 40, TWEAK-Fn14 inh 108, EBV LMP1 NFkB inactive and Shn3 3UTR inh inactive.
O=C1C=C(O)c2cccc(O)c2C1=O was read as TROY signal inh inactive, TRPM1 prom inh inactive, HIF-2a inh inactive, TWEAK-Fn14 inh inactive, EBV LMP1 NFkB inactive and Shn3 3UTR inh inactive.
`CC(=O)Nc1ccc(C(=O)N2CCCCC2c2cc(C(=O)Nc3cccc4c3CCCC4)no2)cc1` (centres undefined) gave TROY signal inh inactive, HIF-2a inh inactive, TWEAK-Fn14 inh inactive and Shn3 3UTR inh inactive.
Screening CC[n+]1c(/C=C/c2c[nH]c3ccccc23)ccc2cc(C)ccc21 returned TRPM1 prom inh 74 and EBV LMP1 NFkB inactive.
Screening COc1ccc(-c2csc3ncnc(NCCO)c23)cc1 returned TROY signal inh inactive, TRPM1 prom inh inactive, HIF-2a inh inactive, TWEAK-Fn14 inh 72, EBV LMP1 NFkB 42 and Shn3 3UTR inh inactive.
`COc1cccc(N2C(=NC(=O)COc3ccccc3)SC3CS(=O)(=O)CC32)c1` (centres undefined) gave TROY signal inh inactive, TRPM1 prom inh inactive, HIF-2a inh inactive, TWEAK-Fn14 inh inactive, EBV LMP1 NFkB inactive and Shn3 3UTR inh inactive.
Cc1cc(C(=O)NC2CCCc3c2cnn3-c2cccc(C)c2C)n(C)n1 (centres undefined) was read as TROY signal inh inactive, TRPM1 prom inh inactive, HIF-2a inh inactive, TWEAK-Fn14 inh inactive, EBV LMP1 NFkB inactive and Shn3 3UTR inh 90.8.
`CC(C)c1ccc(C2NC(=O)NC3=C2CCc2ccccc23)cc1` (centres undefined) gave TROY signal inh 55, TRPM1 prom inh inactive, HIF-2a inh inactive, TWEAK-Fn14 inh 76, EBV LMP1 NFkB inactive and Shn3 3UTR inh inactive.
`CN=C1S/C(=C\c2ccc(O)c(Br)c2)C(=O)N1C` gave TROY signal inh inactive, TRPM1 prom inh inactive, HIF-2a inh inactive, TWEAK-Fn14 inh inactive, EBV LMP1 NFkB 45 and Shn3 3UTR inh inactive.
CC(=O)Nc1ccc(OCCC[n+]2ccccc2)cc1 was read as TROY signal inh inactive, TRPM1 prom inh inactive, HIF-2a inh inactive, TWEAK-Fn14 inh inactive, EBV LMP1 NFkB inactive and Shn3 3UTR inh inactive.
Screening CCC(C)N1C(=O)S/C(=C/c2ccc(N3CCOCC3)cc2C)C1=O (centres undefined) returned TROY signal inh inactive, TRPM1 prom inh inactive, HIF-2a inh inactive, TWEAK-Fn14 inh 51, EBV LMP1 NFkB inactive and Shn3 3UTR inh inactive.
Cc1cnn(C(=O)Cn2nc(C(F)F)c(Br)c2C)c1 was read as TROY signal inh 67.8, TRPM1 prom inh inactive, HIF-2a inh inactive, TWEAK-Fn14 inh inactive, EBV LMP1 NFkB inactive and Shn3 3UTR inh inactive.
For COc1ccc(/C=C2/SC(=O)N(CCNC(=O)C3COc4ccccc4O3)C2=O)cc1 (centres undefined) the results were TROY signal inh inactive, TRPM1 prom inh inactive, HIF-2a inh inactive, TWEAK-Fn14 inh inactive, EBV LMP1 NFkB inactive and Shn3 3UTR inh inactive.
`COC1=CC(=O)C[C@@H](C)[C@]12Oc1c(Cl)c(OC)cc(OC)c1C2=O` gave TROY signal inh inactive, TRPM1 prom inh inactive, HIF-2a inh inactive, TWEAK-Fn14 inh inactive, EBV LMP1 NFkB inactive and Shn3 3UTR inh inactive.
For Cc1cc(C(=O)Nc2cnc3ccccc3c2)ccc1[N+](=O)[O-] the results were TROY signal inh inactive, TRPM1 prom inh inactive, HIF-2a inh inactive, TWEAK-Fn14 inh inactive, EBV LMP1 NFkB inactive and Shn3 3UTR inh inactive.
COc1ccc(CNC(=O)c2sc(=O)n(Cc3ccc(C)cc3)c2C)cc1OC was read as TROY signal inh inactive, HIF-2a inh inactive, TWEAK-Fn14 inh inactive and Shn3 3UTR inh inactive.
